Screens from PubChem BioAssay.
KAT2A inh: GCN5L2 (KAT2A) acetyltransferase inhibition. 390,000 tested, 0.21% active. GCN5L2 HAT assay, ThioGlo1 CoA-SH fluorescence. Q92830. AID 504327. Potency, µM (series often up to 58.9 µM), without a hit: top-dose activity change, negative = inhibition, actives largely listed as inhibitors; further: potency means the concentration at half of the fitted maximal effect; on the % scale 0 is the no-effect control and ±100 the full control effect
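qHTS, 1536-well. 20nM enzyme, pH 7.5 HEPES/EDTA/Tween-20 buffer; 15 min compound preinc., RT. Start: 75uM H3(1-25), 70uM AcCoA, 50uM ThioGlo1. Read Ex340/Em540 at t=0 (autofluorescence flag) and t=20 min.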
PI5P4K alpha inh: PI5P4K alpha (human) kinase inhibition; P48426; PI5P4Kalpha enzyme, ADP-Glo luminescence, 60 min; active compounds read low; max response, %; 330,000 tested, 1.2% active; AID 652105; active means max response of -50% or lower; inconclusive means between -30% and -50%; inactive means -30% or higher; further: value at the top dose of about 77 µM; on the % scale 0 is the no-effect control and ±100 the full control effect
Target sequence (P48426 whole entry, looked up): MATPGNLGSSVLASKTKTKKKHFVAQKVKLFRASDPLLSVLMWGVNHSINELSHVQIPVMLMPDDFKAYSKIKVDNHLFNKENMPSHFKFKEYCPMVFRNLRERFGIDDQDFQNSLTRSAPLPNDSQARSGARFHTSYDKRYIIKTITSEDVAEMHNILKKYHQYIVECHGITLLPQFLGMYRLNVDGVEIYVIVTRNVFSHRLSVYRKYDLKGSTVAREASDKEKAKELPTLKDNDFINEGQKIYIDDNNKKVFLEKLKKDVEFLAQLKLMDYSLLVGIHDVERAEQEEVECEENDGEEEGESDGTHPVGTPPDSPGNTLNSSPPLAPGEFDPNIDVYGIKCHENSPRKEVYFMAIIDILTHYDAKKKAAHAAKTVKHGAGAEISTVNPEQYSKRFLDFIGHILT
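qHTS, 1536-well: enzyme/substrate mix, compound by pin tool, 5 microM ATP final; RT 60 min; ADP-Glo reagents 1 (45 min) then 2 (30 min); luminescence.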
BAZ2B block: BAZ2B (human) inhibition. 360,000 tested, 4.4% active. Potency, µM (series often up to 114 µM), inactives show at the highest dose activity change, negative = inhibition, hits mostly inhibitors. AlphaScreen BAZ2B-H3K14Ac peptide displacement. Q9UIF8; further: potency means the concentration at half of the fitted maximal effect; on the % scale 0 is the no-effect control and ±100 the full control effect; nearly all actives have a fitted effect of over 60% in size
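Multi-concentration screen (max 110 uM) measuring displacement of acetylated histone H3 peptide from BAZ2B by AlphaScreen, using 50 nM protein, 50 nM peptide and 10 ug/mL streptavidin donor plus Ni-chelate acceptor beads.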
JMJD2A Tudor inh: inhibitors of human JMJD2A Tudor domain; AlphaScreen JMJD2A-Tudor / H3K4me3 peptide binding; Potency, µM (top dose mostly 114 µM), for inactives: at the highest dose activity change, negative = inhibition, most hits filed as inhibitors; 390,000 tested, 4.4% active; AID 504339; further: potency means the concentration at half of the fitted maximal effect; on the % scale 0 is the no-effect control and ±100 the full control effect; nearly all actives have a fitted effect of over 50% in size
PLK1 PBD inh: blocks phosphopeptide binding to human PLK1 polo-box domain | P53350 | Plk1 PBD binding of FITC phosphopeptide, fluorescence polarization | Potency, µM, for inactives: max response, negative = inhibition, usual class: inhibitors | 360,000 tested, 2.8% active | AID 720504; further: potency means the concentration at half of the fitted maximal effect; series mostly up to about 57 µM; on the % scale 0 is the no-effect control and ±100 the full control effect; nearly all actives have a fitted effect of over 65% in size
HP1b binding inh: HP1-beta chromodomain-methylated histone interaction inhibition. P83916. AlphaScreen HP1-beta / biotin-H3K9me3 peptide binding. Potency, µM (series often up to 114 µM), for inactives: at the top dose activity change, negative = inhibition, hits mostly inhibitors. 390,000 tested, 0.56% active; further: potency means the concentration at half of the fitted maximal effect; nearly all actives have a fitted effect of over 70% in size
Target sequence (P83916 whole entry, looked up): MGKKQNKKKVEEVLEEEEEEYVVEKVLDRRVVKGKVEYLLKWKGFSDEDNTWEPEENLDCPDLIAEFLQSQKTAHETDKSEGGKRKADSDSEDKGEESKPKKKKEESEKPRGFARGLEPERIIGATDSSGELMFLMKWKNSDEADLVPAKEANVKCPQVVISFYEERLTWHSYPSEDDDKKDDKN
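HP1-beta protein (50 nM final) preincubated 30 min at room temperature with biotinylated H3(1-18)K9me3 peptide (50 nM) in PBS pH 7.4, 0.01% Tween-20, then compound added for 30 min. AlphaScreen streptavidin donor/nickel chelate acceptor beads (10 ug/mL final), 30 min dark, luminescence read.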
The depositor's hits bear a star; ? = inconclusive; / = no result given; [ ] = another dose, or the depositor's remark. An excerpt weighted towards active compounds, which were near 7% of everything screened. Unless noted, the call rests on the fitted dose curve; in most records, active means well fitted curve in the direction sought with a large enough effect; inconclusive means small, poorly fitted or top-dose-only effect, or another doubt; inactive means no such curve, though single readings can be large; an effect the other way counts as inactive or inconclusive.

SMILES	KAT2A inh	PI5P4K alpha inh	BAZ2B block	JMJD2A Tudor inh	PLK1 PBD inh	HP1b binding inh
Clc1ccc(NC2(c3nnnn3C3CCCCC3)CCCCC2)cc1	-3.2%	-12.3	-2.3%	?	26.7µM*	?
CC(C)(C)N1C(=O)c2ccc(C(=O)O)cc2C1=O	-21.4%	?	0.9%	-5.2%	2.3%	27.4%
CC(=O)c1ccccc1OCCCN1CCCCC1	0.9%	1.8	50.1µM*	3.16µM*	-9.1%	?
Cc1ccc(NS(=O)(=O)c2cccc(C(=O)NCCCN3CCCC3=O)c2)cc1	3.3%	9.0	5.5%	-11.7%	-0.7%	11.8%
Cc1ccc(C2=Nc3ccccc3N(C(=O)c3ccccc3)C(C)C2)cc1 (configuration not stated)	-1.3%	-5.6	-34.7%	?	29.9µM*	?
Cc1nc(N)sc1-c1csc(Nc2cccc(O)c2)n1	1.2%	?	56.2µM*	?	?	?
Cc1cccc(N2CCN(C(=O)NC3CCCCC3)CC2)c1C	-0.8%	-0.6	6.3%	-11.5%	-15.0%	19.5%
COC(=O)c1c(NC(=O)CSc2nc(-c3ccco3)cc(C(F)(F)F)n2)sc2c1CCCC2	1.5%	/	-1.1%	-16.6%	?	-15.0%
Brc1ccccc1OCCCCn1cnc2ccccc21	0.9%	17.3	-23.0%	-6.9%	-11.2%	26.1%
Cc1ccc(C(=O)N/C(=C\c2ccco2)C(=O)NCCCn2ccnc2)cc1C	-11.4%	/	7.94µM*	17.8µM*	-3.3%	25.1%
O=C(N/N=C/c1ccc(O)cc1O)C(=O)N/N=C/c1ccc(O)cc1O	0.7%	-25.4	35.5µM*	2.51µM*	11.9µM*	-6.8%
Cc1ccc(CN(C(=O)c2ccccc2F)c2ccccn2)o1	-20.3%	/	?	-26.2%	/	10.2%
NS(=O)(=O)c1ccc(CCNC(=O)c2ccc[nH]c2=S)cc1	24.7%	?	-18.4%	2.24µM*	-6.3%	?
Cc1ccc(N2C(=O)C3Sc4[nH]c(=O)sc4C(c4ccccc4)C3C2=O)cc1 (configuration not stated)	-11.0%	-21.3	50.1µM*	-34.1%	-15.5%	6.0%
COc1ccc(N2CCN(C(=S)NC(=O)c3cccs3)CC2)c([N+](=O)[O-])c1	-1.7%	-8.9	?	50.1µM*	-11.3%	?
Cc1cnc(C=NNC(N)=S)c2cccc(N)c12	/	-53.2*	/	50.1µM*	23.8µM*	?
COc1cc(C(=O)Nc2nnc(CC(C)C)s2)c([N+](=O)[O-])cc1OC	-6.5%	-0.4	-7.2%	-1.0%	-10.8%	27.3%
Cc1cc(C)c(NC(=S)NC(CO)(CO)CO)c(C)c1	23.9%	-0.7	1.9%	89.1µM*	-7.2%	16.5%
CCc1c(C)sc(NC(=O)/C=C/C(=O)O)c1C(N)=O	-0.7%	-21.5	-7.8%	-21.1%	-15.7%	31.8%
CCC(=O)Nc1nc(C)c(-c2csc(Nc3cccc(O)c3)n2)s1	0.0%	-13.6	?	39.8µM*	?	-14.3%
COc1cccc(Cc2nc3ccccc3nc2SCC(=O)Nc2cccc(C)c2)c1	-15.3%	/	-1.2%	-12.3%	/	32.3%[57 µM]
COc1cc(NC(=O)CN(C)Cc2cccc(F)c2)c(C)cc1[N+](=O)[O-]	-3.3%	-6.4	-14.4%	-26.3%	26.7µM*	-15.8%
CCOC(=O)C1CCCN(C(=O)c2cc3c(=O)n(C)c4ccccc4c3s2)C1 (configuration not stated)	1.5%	/	/	-17.0%	/	32.2%
O=S(=O)([O-])CCC[n+]1c(SCCCS(=O)(=O)O)sc2ccc(Cl)cc21	-5.2%	-0.5	?	79.4µM*	?	59.3%
COc1ccc(CCNc2nc(-c3sc(N)nc3C)cs2)cc1OC	-9.4%	-13.6	50.1µM*	56.2µM*	-15.5%	?
SMILES	KAT2A inh	PI5P4K alpha inh	BAZ2B block	JMJD2A Tudor inh	PLK1 PBD inh	HP1b binding inh
Cc1noc(C)c1CCC(=O)Nc1cc(Cl)ccc1C(=O)O	/	-9.7	/	/	-5.1%	/
c1ccc(NC2=Nc3cccc4cccc2c34)cc1	-4.2%	-4.5	?	-12.8%[57.1 µM]	-3.7%	-14.3%
C=CCc1cccc2cc(C(=O)O)c(=O)oc12	-17.3%[0.501 µM]	3.6	-38.1%	-4.8%	-2.3%	11.3%
NNC(=O)C1SCCN1S(=O)(=O)c1ccc(Cl)cc1 (configuration not stated)	/	1.5	/	-6.6%	-3.2%	42.1%
CCC(C(=O)NC1CC1)n1nc(C)c2c(C)n(-c3ccc(C)cc3)nc2c1=O (configuration not stated)	-1.1%	-0.1	-2.6%	-12.4%	2.7%	27.1%
CCNc1ccc(N=Nc2c(C)n(C)n(-c3ccccc3)c2=O)cc1	-23.0%	1.3	31.6µM*	-26.8%	-4.9%	5.8%
O=C(NCc1ccco1)c1ccc(Cn2cc([N+](=O)[O-])cn2)o1	-5.2%	/	-3.9%	-5.1%	-8.7%	-3.9%
Cc1nn(-c2ccc(Cl)cc2)c2nc(-c3cccnc3)cc(C(F)(F)F)c12	-8.1%	/	-1.0%	-13.5%	/	10.0%
COC(=O)c1ccc(NS(=O)(=O)c2ccc3c(c2)n(C)c(=O)n3C)cc1	3.7%	-0.6	?	-23.8%	-2.2%	7.4%
CCOC(=O)c1c(NC(=O)c2ccoc2C)sc(C)c1C	-7.7%	8.0	-5.0%	18.3%	-18.4%	95.2%
CC(C)c1ccc(Nc2c(-c3ccc(N(C)C)cc3)nc3cnccn23)cc1	-12.5%	/	-30.2%	?	/	17.0%
O=[S+]([O-])(c1ccc2c(c1)OCCO2)N1CCN([S+](=O)([O-])c2cc(Cl)ccc2F)CC1	/	/	/	-11.0%	/	/
COc1ccc(/C(C)=N/NC(=O)c2ccncc2)cc1	-15.2%	-0.7	-1.5%	-2.7%	-2.5%	/
Cc1cc(NC(=O)CSc2[nH]c(=O)cc(C(F)(F)F)c2C#N)no1	-3.3%	-74.8*	5.0%	6.4%	-1.9%	33.6%
CC1(C)CC(=O)C(C(c2ccc(F)cc2)C2C(=O)CC(C)(C)CC2=O)C(=O)C1	-5.5%	6.7	2.2%	-2.2%	-26.5%	52.3%
O=C1c2ccccc2C(=O)N1Cc1ccncc1	/	/	/	-12.9%	/	/
COC(=O)[C@]1(C)N[C@H](c2ccc(-c3ccc(Cl)c(Cl)c3)c(OC)c2)[C@@H]2C(=O)N(C)C(=O)[C@@H]21	?	-2.6	-9.7%	89.1µM*	-22.0%	-3.8%
NS(=O)(=O)c1ccc(CNC(=S)Nc2ccc(F)c(Cl)c2)cc1	-1.4%	-3.7	-0.7%	-5.6%	-11.2%	34.2%
CC1CCCCN1S(=O)(=O)c1ccc(C(=O)N(CCCN(C)C)c2nc3ccc(Br)cc3s2)cc1 (configuration not stated)	?	0.7	?	44.7µM*	-4.2%	-17.1%
CCOC(=O)c1cc(-c2ccc(C)cc2)n(CCC(=O)Nc2cc(Cl)ccc2C)c1C	-2.6%	/	-1.5%	-6.9%	/	14.9%
Nc1c2c(=O)[nH]c(O)cc2nn1-c1ccccc1	/	-7.1	/	-15.9%	-9.9%	4.1%[57 µM]
O=C(CSC(=S)N1CCCC1)c1cc(Br)cc(Br)c1O	-12.8%	-25.1	39.8µM*	?	?	?
CN(CCC#N)C(=O)COC(=O)c1c2c(nc3ccccc13)/C(=C/c1ccco1)CC2	?	-67.9*	44.7µM*	89.1µM*	-14.8%	?
Cc1cc(NS(=O)(=O)c2ccc(NC(=O)COc3ccc(Cl)cc3)cc2)nc(C)n1	0.1%	/	-3.9%	-11.1%	/	20.4%
